Results on seven molecules are retold here after PubChem BioAssay (EPA / NIEHS).

The structures appear in SMILES notation. Several values for one entry are separate records, joined by “and”; a condition that tells them apart may be missing. Equal values may be shown once. Inconclusive results are not listed. Where a structure was tested more than once in an assay, its records may differ in their call. Activity calls are given as the source filed them. How the source made its calls, unless noted: active means hit-call score of the fitted dose curve at least 0.9, where 1 is the maximum; inconclusive means response in the unintended direction; inactive means score below 0.9.

Read-out in test [1]: Thyroid Hormone Responsive (THRSP), THRSP (gene 7069)
In words: LTEA_HepaRG_THRSP: Life Technologies and Expression Analysis (LTEA) Assay for Thyroid Hormone Responsive (THRSP) using HepaRG (AID 2283536; active means hit-call score of the fitted dose curve at least 0.9, where 1 is the maximum; inactive means score below 0.9). The note with it: mRNA level, 48 h; actives raise or lower the signal. The method, boiled down:
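Differentiated HepaRG cells treated 48 h in serum-free induction medium with 8 half-log concentrations up to 100 uM (0.5% DMSO), duplicates. THRSP mRNA by TaqMan qRT-PCR normalised to ACTB, GAPDH, POLR2A; bidirectional fit versus DMSO.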

Read-out in test [2]: Cellular tumor antigen p53 (Homo sapiens) (UniProt P04637)
In words: LTEA_HepaRG_TP53: Life Technologies and Expression Analysis (LTEA) Assay for Tumor Protein P53 (TP53) using HepaRG (AID 2283537; active means hit-call score of the fitted dose curve at least 0.9, where 1 is the maximum; inactive means score below 0.9). The following applies: mRNA level, 48 h; actives raise or lower the signal. In a few lines: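 Read-out is TP53 transcript level by microfluidic qRT-PCR, normalised to three housekeeping genes and fitted bidirectionally against DMSO. Human HepaRG cells received compounds for 48 h, highest concentration 100 uM.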

Read-out in test [3]: UDP glucuronosyltransferase (UGT1A1), UGT1A1 (gene 54658)
In words: LTEA_HepaRG_UGT1A1: Life Technologies and Expression Analysis (LTEA) Assay for UDP glucuronosyltransferase (UGT1A1) using HepaRG (AID 2283538; active means hit-call score of the fitted dose curve at least 0.9, where 1 is the maximum; inactive means score below 0.9). The following applies: mRNA level, 48 h; actives raise or lower the signal. The method, boiled down: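 Human liver HepaRG cultures receive test chemical for 48 h, up to 100 uM in 0.5% DMSO, with phenobarbital induction controls. UGT1A1 mRNA is measured by qRT-PCR and normalized to ACTB, GAPDH and POLR2A.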

Read-out in test [4]: UDP glucuronosyltransferase (UGT1A6), UGT1A6 (gene 54578)
In words: LTEA_HepaRG_UGT1A6: Life Technologies and Expression Analysis (LTEA) Assay for UDP glucuronosyltransferase (UGT1A6) using HepaRG (AID 2283539; active means hit-call score of the fitted dose curve at least 0.9, where 1 is the maximum; inactive means score below 0.9). The following applies: mRNA level, 48 h; actives raise or lower the signal. In a few lines:
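qRT-PCR readout of UGT1A6 mRNA (normalized to ACTB/GAPDH/POLR2A) in differentiated HepaRG cells after 48 h chemical exposure; 8 concentrations, top 100 uM, half-log steps, 0.5% DMSO. Bidirectional curve fit relative to DMSO baseline.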

Read-out in test [5]: X-box binding protein 1 (XBP1), XBP1 (gene 7494)
In words: LTEA_HepaRG_XBP1: Life Technologies and Expression Analysis (LTEA) Assay for X-box binding protein 1 (XBP1) using HepaRG (AID 2283540; active means hit-call score of the fitted dose curve at least 0.9, where 1 is the maximum; inactive means score below 0.9). The following applies: mRNA level, 48 h; actives raise or lower the signal. In a few lines:
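HepaRG, 48 h exposure, 8-pt half-log CRC top 100 uM, 0.5% DMSO vehicle, duplicates. Readout: TaqMan qRT-PCR of XBP1 mRNA, housekeeping-normalised (ACTB/GAPDH/POLR2A); bidirectional fit vs DMSO baseline.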

Test [6] in a line: LTEA_HepaRG_LDH_cytotoxicity: Cytotoxicity Assessment in the Life Technologies and Expression Analysis (LTEA) Assay (AID 2283563).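 On AC50: LDH activity released into spent culture medium as a marker of cell death.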 In a few lines:
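HepaRG (human liver line), 48 h exposure, 8-pt half-log series from 100 uM, 0.5% DMSO vehicle, duplicates. Read-out: LDH in spent medium. Positive-direction fit vs DMSO baseline.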

For test [7], the target named is Cellular tumor antigen p53 (Homo sapiens) (UniProt P04637). Kind of test: TOX21_p53_BLA_p2_ratio: Tox21 HCT-116 p53 Agonism Beta-lactamase Assay, Ratio, Phase 2 (AID 2283592). The method, boiled down: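 In this cell-based reporter format, HCT116 cells were dosed with chemicals delivered from DMSO by 217-fold dilution and incubated 16 h at 37C. Emission at 460 and 530 nm after 2 h CCF4-AM loading provided the ratio, fitted upward versus DMSO.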

Test [8] in a line: TOX21_p53_BLA_p3_viability: Viability Assessment in the Tox21 HCT-116 p53 Agonism Beta-lactamase Assay, Phase 3 (AID 2283593).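 Further: cells exposed to compound for 16 h before reading.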 The method, boiled down: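 HCT116 cells, 4000/well, dosed 5 h after plating by pin transfer (217-fold dilution from DMSO stock) and incubated 16 h at 37C, 5% CO2. Viability read as ATP luminescence with CellTiter-Glo after 30 min at room temperature.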

Test [9] can be described thus: TOX21_p53_BLA_p4_viability: Viability Assessment in the Tox21 HCT-116 p53 Agonism Beta-lactamase Assay, Phase 4 (AID 2283597).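 Further: hits lower the luminescence signal meaning cytotoxicity.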 In a few lines: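 We seeded HCT116 p53 reporter cells at 4000/well and waited 5 h. We then added compounds in DMSO at a 217-fold dilution and incubated for 16 h. Viability was read as CellTiter-Glo luminescence after 30 min at RT.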
The target in test [10] is Cellular tumor antigen p53 (Homo sapiens) (UniProt P04637). Kind of test: TOX21_p53_BLA_p4_ratio: Tox21 HCT-116 p53 Agonism Beta-lactamase Assay, Ratio, Phase 4 (AID 2283601). In a few lines: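 HCT-116 p53 beta-lactamase reporter cells (4000/well) preincubated 5 h, then compound (217-fold dilution of DMSO stock) for 16 h at 37C. CCF4-AM substrate added 2 h at room temperature; 460/530 nm emission ratio fitted upward versus DMSO.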

A short description of test [11]: Tanguay_ZF_120hpf_YSE_legacy: (Legacy) Oregon State University Tanguay Lab 120 Hour Post-fertilization zebrafish Assay for Yolk Sac Edema (AID 2283634). The method, boiled down: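 Binary brightfield scoring of yolk sac edema at 120 hpf; DMSO baseline, gain-of-signal fitting. Dechorionated 5D larvae, one per well, static exposure 6–120 hpf, 28C, 0.64% DMSO. Dead embryos not scored.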

Test [12] can be described thus: Tanguay_ZF_120hpf_AXIS_legacy: (Legacy) Oregon State University Tanguay Lab 120 Hour Post-fertilization zebrafish Assay for Body Axis Malformation (AID 2283635). The method, boiled down: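 Embryos: 5D wild-type, pronase-dechorionated 4 hpf; static exposure 6–120 hpf, 28C, sealed, dark, 1 embryo/well, 0.64% DMSO. 120 hpf axis malformation scored present/absent; dead embryos excluded. Analysed as gain of signal vs DMSO.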

Test [13] is described as follows: Tanguay_ZF_120hpf_EYE_legacy: (Legacy) Oregon State University Tanguay Lab 120 Hour Post-fertilization zebrafish Assay for Eye Malformation (AID 2283636).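 Further: binary presence or absence of eye malformation scored by brightfield in 120 hpf larvae.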 In a few lines: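 Dechorionated Tropical 5D zebrafish embryos, one per well from 6 hpf, static exposure to 120 hpf at 28C, 0.64% DMSO. Eye malformation scored present/absent by brightfield; dead embryos not scored.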

Test [14] is described as follows: Tanguay_ZF_120hpf_SNOU_legacy: (Legacy) Oregon State University Tanguay Lab 120 Hour Post-fertilization zebrafish Assay for Snout Malformation (AID 2283637). In a few lines:
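Dechorionated tropical 5D wild-type zebrafish embryos exposed statically from 6 to 120 hpf at 28C, one per well, in 0.64% DMSO. Snout malformation scored as present/absent by brightfield at 120 hpf; dead embryos not scored.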

Test [15] in a line: TOX21_p53_BLA_p2_viability: Viability Assessment in the Tox21 HCT-116 p53 Agonism Beta-lactamase Assay, Phase 2 (AID 2283591).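 Further: compound exposure lasted 16 h at 37 °C; actives lower the ATP signal meaning cytotoxicity.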 The method, boiled down:
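HCT116 p53-bla cells, 4000/well, dosed after 5 h plating (217-fold dilution of DMSO stocks) and incubated 16 h at 37C. Viability taken as cellular ATP by CellTiter-Glo luminescence after 30 min RT; signal loss marks cytotoxicity.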

For test [16], the target named is Cellular tumor antigen p53 (Homo sapiens) (UniProt P04637). In words: TOX21_p53_BLA_p3_ratio: Tox21 HCT-116 p53 Agonism Beta-lactamase Assay, Ratio, Phase 3 (AID 2283596). In a few lines:
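HCT116 p53-bla cells (4000/well) given compound in DMSO (217-fold dilution) after 5 h, incubated 16 h at 37C. CCF4-AM substrate 2 h at room temperature; 460/530 nm emission ratio, gain fitted against DMSO.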

Test [17] shares this target. In words: TOX21_p53_BLA_p5_ratio: Tox21 HCT-116 p53 Agonism Beta-lactamase Assay, Ratio, Phase 5 (AID 2283599). In a few lines:
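HCT-116 p53-bla cells (4000/well) plated 5 h, dosed with compound (217-fold DMSO dilution) for 16 h at 37 C; CCF4-AM substrate 2 h at room temperature. Activity is the 460/530 nm emission ratio (405 nm excitation), fitted in gain-of-signal direction versus DMSO.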

A short description of test [18]: TOX21_p53_BLA_p5_viability: Viability Assessment in the Tox21 HCT-116 p53 Agonism Beta-lactamase Assay, Phase 5 (AID 2283600). The method, boiled down: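 Compounds, pinned from DMSO at 217-fold dilution, were left on the cells for 16 h. The viability endpoint was ATP content measured by CellTiter-Glo luminescence, where falling signal reflects cytotoxicity.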
Test [19] can be described thus: ATG_XTT_Cytotoxicity: Cytotoxicity Assessment in the Attagene TRANS-FACTORIAL HepG2 Assay (AID 2283584). The method, boiled down: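 XTT readout of cell number in transfected HepG2 cells, 24 h post-dosing; DMSO serves as negative control and baseline, with activity taken as loss of viability signal.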
Test [20] in a line: Tanguay_ZF_120hpf_MORT_legacy: (Legacy) Oregon State University Tanguay Lab 120 Hour Post-fertilization zebrafish Assay for Mortality (AID 2283633).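 On AC50: fitted as increase in binary mortality versus DMSO negative control.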 In a few lines: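 Brightfield scoring of embryo death (binary) at 24 and 120 hpf; static exposure 6–120 hpf, 28C, sealed and foil-covered. Pronase-dechorionated 5D wild-type larvae, single embryo per well. DMSO 0.64% v/v; trimethyltin chloride 5uM positive control.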

Sequence of Cellular tumor antigen p53 (Homo sapiens) (P04637 whole entry, looked up): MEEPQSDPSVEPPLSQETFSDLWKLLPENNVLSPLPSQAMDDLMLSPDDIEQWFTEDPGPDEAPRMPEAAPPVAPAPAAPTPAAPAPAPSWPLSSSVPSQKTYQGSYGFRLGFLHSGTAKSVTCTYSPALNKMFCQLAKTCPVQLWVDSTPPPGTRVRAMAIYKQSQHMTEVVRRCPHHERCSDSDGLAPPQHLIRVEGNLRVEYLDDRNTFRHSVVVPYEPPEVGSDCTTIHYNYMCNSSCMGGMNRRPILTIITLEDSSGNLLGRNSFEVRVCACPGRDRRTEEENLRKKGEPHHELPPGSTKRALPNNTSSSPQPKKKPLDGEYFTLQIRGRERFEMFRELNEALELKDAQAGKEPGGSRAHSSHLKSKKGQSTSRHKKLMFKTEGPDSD

Turning to `CNCc1ccc(NC(=O)c2c[nH]c3c2C(=O)CCC3)cc1`, the molecule was classed as inactive in [1], in [2], in test [3], in test [4], in test [5] and in test [6]. The outcome in test [7], in [8], in [9], in test [10], in test [11] and in [12] was inactive. In addition, the outcome in test [13] and in test [14] was inactive.
For orientation: AC50 means the concentration giving half of the maximal activity seen. In the case of `CN(C)c1ccc(Cc2ccc(N(C)C)cc2)cc1`, the AC50 in test [1] was 19.5 µM (active); in test [3], 11.5 µM (active); in test [4], 85.6 µM (active). In addition, the call in test [2], in [5], in [6], in test [15], in [7] and in test [8] was inactive. For the same molecule, the result in test [16], in [9], in [17], in test [18], in [10] and in test [11] was inactive. The molecule was classed as inactive in [12], in test [13] and in [14].
As to `CCCCC(CC)COC(=O)CCCCCCCCC(=O)OCC(CC)CCCC` (centres undefined), the molecule was called inactive in [1], in test [2], in test [3], in test [4], in test [5] and in test [19]. Also, the molecule was classed as inactive in [15], in [7], in test [8], in test [11], in test [12] and in test [14].
Turning to `COC(=O)CC(=O)OC`, the outcome in test [1], in [2], in test [3], in test [4], in test [5] and in [6] was inactive. Further, the result in [15], in test [7], in test [16], in test [9], in test [17] and in [18] was inactive. For the same molecule, the result in [10], in test [20], in test [11], in [12] and in test [14] was inactive.
As for `COCCOc1cc2cc(C(=O)NC3CCN(C(C)C)CC3)n(CC(=O)Nc3ccc(Cl)cn3)c2cn1`, the AC50 was 51.5 µM (active) in test [1], 82.2 µM (active) in test [3], 12.1 µM (active) in [5] and 59.3 µM (active) in test [6]. The call in [2], in test [4], in test [8], in [16], in test [9] and in test [17] was inactive. Further, the molecule was called inactive in test [20], in test [11], in test [12], in test [13] and in test [14].
For `CC[C@H](C)C(=O)O[C@H]1C[C@@H](C)C=C2C=C[C@H](C)[C@H](CC[C@@H]3C[C@@H](O)CC(=O)O3)[C@H]21`, the molecule was classed as inactive in test [2], in [4], in test [5], in [6], in test [15] and in [7]. Moreover, the call in test [8], in [16], in [9], in test [17], in [10] and in test [11] was inactive. Moreover, the outcome in [12], in test [13] and in test [14] was inactive. Moreover, the AC50 in test [3] is 0.0554 µM (active); in [15], 44.6 µM (active); in test [7], 84.3 µM (active); in test [8] it was 82.5 µM (active) and 35.6 µM (active); in test [9], 79.2 µM (active) and 27.4 µM (active); in test [17] it was 97.1 µM (active) and 37.7 µM (active). Moreover, the AC50 is 97.1 µM (active) in [10] and 1.33 µM (active) in test [20].
`CCNc1ccccc1`: the result in [1], in [2], in test [3], in [4], in [5] and in [6] was inactive. For the same molecule, the molecule was called inactive in [15], in test [7], in test [16], in [9], in test [17] and in [10]. Further, the molecule was classed as inactive in test [11], in [12] and in [14].
